# Key:
# Assay in all cases: PBM binding z-score (relative to random genomic background probes); higher = stronger binding; sequences stand for … in GC…GCGATTGACAGCGTAGAATGAAGG
# [1] = test system: FXR:RXRa (NR concentration 270 nM, RXRa partner concentration 90 nM)
# Method in brief: (§1)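 Binding z-scores were set against random background probes. The data came from custom Agilent 4×180K protein-binding microarrays carrying double-stranded probes with 34-nt variable regions, incubated 1 h with ligand-free nuclear receptor dimers. Partner-specific antibodies detected binding, and scanned fluorescence was regression-normalized.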
# [2] = test system: LXRa:RXRa (NR concentration 270 nM, RXRa partner concentration 90 nM)
# Method in brief: as §1
# [3] = test system: LXRa homodimer (NR concentration 270 nM)
# Method in brief: as §1
# [4] = test system: LXRb:RXRa (NR concentration 270 nM, RXRa partner concentration 90 nM)
# Method in brief: as §1
# [5] = test system: LXRb homodimer (NR concentration 270 nM)
# Method in brief: as §1
# [6] = test system: PPARa:RXRa (NR concentration 270 nM, RXRa partner concentration 90 nM)
# Method in brief: as §1
# [7] = test system: PPARg:RXRa (NR concentration 180 nM, RXRa partner concentration 90 nM)
# Method in brief: as §1
# [8] = test system: PPARg:RXRa 270nM:90nM, anti-RXR (NR concentration 270 nM, RXRa partner concentration 90 nM)
# Method in brief: as §1
# [9] = test system: PPARg:RXRa 30nM:10nM, anti-RXR (NR concentration 30 nM, RXRa partner concentration 10 nM)
# Method in brief: as §1
# [10] = test system: PPARg:RXRa 90nM:30nM, anti-RXR (NR concentration 90 nM, RXRa partner concentration 30 nM)
# Method in brief: as §1
# [11] = test system: PPARg:RXRa DBDmut IVT, anti-RXR (DBD mutation: RXRa K156A/R161A, NR concentration 270 nM, RXRa partner concentration 90 nM)
# Method in brief: as §1
# [12] = test system: PPARg:RXRa IVT, anti-PPARg (NR concentration 270 nM, RXRa partner concentration 90 nM)
# Method in brief: as §1
# [13] = test system: PPARg DBDmut:RXRa IVT, anti-PPARg (DBD mutation: PPARg1 K132A/R137A, NR concentration 270 nM, RXRa partner concentration 90 nM)
# Method in brief: as §1
# [14] = test system: PPARg DBDmut IVT, anti-PPARg (DBD mutation: PPARg1 K132A/R137A, NR concentration 270 nM)
# Method in brief: as §1
# [15] = test system: PPARg homodimer (NR concentration 180 nM)
# Method in brief: as §1
# [16] = test system: PXR:RXRa (NR concentration 270 nM, RXRa partner concentration 90 nM)
# Method in brief: as §1
# [17] = test system: PXR homodimer (NR concentration 270 nM)
# Method in brief: as §1
# [18] = test system: RARa:RXR (NR concentration 270 nM, RXRa partner concentration 90 nM)
# Method in brief: as §1
# [19] = test system: RARa homodimer (NR concentration 270 nM)
# Method in brief: as §1
# [20] = test system: RARb:RXRa (NR concentration 270 nM, RXRa partner concentration 90 nM)
# Method in brief: as §1
Sequence,PBM binding z-score [1],PBM binding z-score [2],PBM binding z-score [3],PBM binding z-score [4],PBM binding z-score [5],PBM binding z-score [6],PBM binding z-score [7],PBM binding z-score [8],PBM binding z-score [9],PBM binding z-score [10],PBM binding z-score [11],PBM binding z-score [12],PBM binding z-score [13],PBM binding z-score [14],PBM binding z-score [15],PBM binding z-score [16],PBM binding z-score [17],PBM binding z-score [18],PBM binding z-score [19],PBM binding z-score [20]
TTTCCAAGGTGAAGGTCGTTGATCCCTCTGTAGA,2.77,2.31,0.296,1.8,-0.21,2.81,2.68,3.7,1.88,3.35,1.63,3.3,-0.24,0.793,1.03,1.68,0.247,2.21,-0.347,2.29
TAGGCTAGGTCATTGGGCCAGTATAGTACGCATC,4,2.77,0.321,1.87,0.37,3.73,3.73,3.76,0.966,2.24,2.74,3.99,0.305,0.421,1.41,1.32,-0.0794,1.9,0.178,3.79
TCTTGTAGATAAACAGGAGGTTAAGAAAGATCGA,0.162,1.13,0.276,1.01,-0.398,1.27,0.346,1.3,2.82,1.89,1.35,0.282,0.991,1.09,0.0399,0.748,-0.0168,1.05,0.379,0.359
CAGACAGGGTCAGCTAGGCCAGAGTAGGGACGGC,4.38,2.22,-0.426,1.75,-0.493,4.34,2.66,2.47,0.42,1.51,0.343,1.7,-0.372,-0.169,1.26,1.72,-0.203,2.83,-0.174,3.84
CCGACTGGGGCAGAAAGGTTACCATGCCATCCGG,0.204,0.517,-0.401,0.479,-1.31,2.23,1.6,2.65,0.457,1.82,1.38,2.43,-1.53,-1.09,0.386,0.882,-0.381,1.61,-0.141,2
TCTTGTAGATCAACAGGAGGTTAAGACAGATCGA,0.088,1.15,-0.145,0.737,-0.342,1.3,0.205,1.36,2.4,2.07,1.59,0.984,0.978,0.46,-0.0911,0.727,-0.273,0.694,0.154,0.534
TCAGACAGGTGAAGGAAACTCAGGTACGCAGTCG,0.911,1.04,0.00488,0.561,0.0545,1.05,0.717,2.37,4.29,3.32,2.96,0.598,0.181,-0.163,0.667,0.502,0.224,0.564,0.502,0.976
AGAATGAGGTAACCAAAGATCAGGGAAACGCTTG,-0.0845,3.81,-0.311,0.439,-0.22,1.21,1.15,0.888,0.575,0.541,3.05,2.17,1.22,1.42,-0.124,0.0437,-0.0264,0.577,0.155,0.403
TCTTGTAGATCAACAGGAGGTTAAGCAAGATCGA,0.257,0.838,-0.069,0.853,-0.368,1.48,0.076,1.47,2.39,1.74,1.61,0.884,0.4,0.795,-0.0893,0.934,0.136,1.22,-0.27,0.659
ATCGAAAGGTCGACGAGGTGAGTCTACACCGTTT,4.73,3.39,-0.244,2.47,0.381,4.55,2.93,3.2,0.846,1.9,0.545,2.03,1.28,0.606,1.13,3.31,0.495,3.84,0.442,3.98
ATATGTAGGTTAAGGGTCATTAAGGTTGGTTCGC,5.05,4.87,2.72,4.3,0.865,6.59,11.6,9.59,10.3,10.7,7.35,7.81,2.09,1.17,3.24,4.92,3.59,5.16,2.38,3.74
CTACCAAGGTGAACAAGGACGTTGATTACTATTC,0.78,0.235,0.0356,0.647,-0.411,0.963,0.812,0.636,0.194,0.209,2.52,2.17,0.0703,0.657,0.761,0.356,0.295,0.5,0.187,1.55
ATATGTAGGTTATCGGGTCCTTCAGTTTGCGCAT,0.663,0.859,0.528,0.856,0.389,3.24,5.01,4.43,1.77,3.45,6.92,6.98,2.02,2.6,1.69,0.963,0.468,0.74,0.677,0.829
CCGAGTAGGTTGTGGGGCATTCAGGCAACGGTGA,-0.145,-0.118,0.0165,0.178,-0.163,0.496,0.169,1.61,-0.549,0.776,1.04,1.29,-1.06,-0.659,0.736,-0.334,0.115,-0.303,0.109,0.0437
